We go through 22 compounds from PubChem BioAssay (NCATS).

Records with an inconclusive call do not appear. Active and inactive are the calls of the source. The call rests on the fitted dose curve; in most records, active means well fitted cell-killing curve with a large enough effect; inconclusive means small, poorly fitted or top-dose-only effect, or effect the other way; inactive means no such curve, though single readings can be large or run the other way.
Potency means the concentration at half of the fitted maximal effect.

The nature of the assay: Quantitative High-Throughput drug screen in 47 multiple myeloma cell lines against the NCATS MIPE library collection: KMS11_JCRBsus cell viability assay (AID 1919873). Further: nearly all actives have a fitted effect of over 50% in size. Conditions: KMS11 myeloma viability, CellTiter-Glo ATP luminescence, 48 h; series mostly up to 45.8 µM; viability (% of control): at the top concentration. An excerpt: PI: Beverly A. Mock Ph.D.
Laboratory of Cancer Biology and Genetics,
Center for Cancer Research, National Cancer Institute,
National Institute of Health, Bethesda, Maryland
Drug resistance and disease progression are common in multiple myeloma (MM) patients, underscoring the need for new therapeutic combinations. […] We hypothesized that effective combinations would reduce MYC expression and enhance p16 activity. […] These preclinical data identify potentially useful drug combinations for evaluation in drug-resistant MM and reveal potential mechanisms of combined drug sensitivity.
Described herein is the primary MIPE qHTS used to cherrypick compounds. Validated compounds were then further tested for potential synergistic activiy.
[1] Peat TJ, Gaikwad SM, Dubois W, Gyabaah-Kessie N, Zhang S, Gorjifard S, Phyo Z, Andres M, Hughitt VK, Simpson RM, Miller MA, Girvin AT, Taylor A, Williams D, D'Antonio N, Zhang Y, Rajagopalan A, Flietner E, Wilson K, Zhang X, Shinn P, Klumpp-Thomas C, McKnight C, Itkin Z, Chen L, Kazandijian D, Zhang J, Michalowski AM, Simmons JK, Keats J, Thomas CJ, Mock BA. Drug combinations identified by high-throughput screening promote cell cycle transition and upregulate Smad pathways in myeloma. Cancer Lett. 2023 Aug 1;568:216284. doi: 10.1016/j.canlet.2023.216284. Epub 2023 Jun 24. PMID: 37356470; PMCID: PMC10408729.
SEQUENCE No. (e.g., 1, 2, 3, etc.); […] (e.g., Cells, Incubation, Reagent, etc.); VALUE and DESCRIPTION.
1; Cells; 5 uL; white, solid bottom 1536-well Greiner assay plate.
2; Compounds; 23 nL; Kalypsis pin tool (Wako USA) equipped with a 1536-well pin head to transfer to the assay plates.
3; Incubation; 48 hours; 37C incubation.
4; Reagent;5uL; CellTiter Glo (Promega).
5; Detector; 425V; Luminescence; Viewlux PerkinElmer.
NOTES (numbers refer to Sequence numbers above)
1. The cell-based screening methods employed in this study were like those previously published. Briefly, the corresponding myeloma cell lines were screened in 1,536-well plates with 500 cells, 5-uL per well for inhibition of cell viability (assessed by measuring ATP levels with CellTiterGlo).
2. NCATS MIPE 4.0 library of approved and investigational drugs were added using the Kalypsis pin tool. Wells treated with DMSO only for 100% viability and media only for 0% viability were used as controls.
3. The assay plates were covered and incubated for 48 hours in a 37C, 5% CO2 incubator with controlled humidity.
4. After 48 hours, CellTilter-GloTM luminescent substrate mix (Promega) reagent was added to the assay plate and plates we incubated for 5 min at room temperature.
5. Signal was measured as median relative luminescence units on a ViewLux (PerkinElmer) multiplate reader.
[1] Heske CM, Davis MI, Baumgart JT, Wilson K, Gormally MV, Chen L, Zhang X, Ceribelli M, Duveau DY, Guha R, Ferrer M, Arnaldez FI, Ji J, Tran HL, Zhang Y, Mendoza A, Helman LJ, Thomas CJ. Matrix Screen Identifies Synergistic Combination of PARP Inhibitors and Nicotinamide Phosphoribosyltransferase (NAMPT) Inhibitors in Ewing Sarcoma. Clin Cancer Res. 2017 Dec 1;23(23):7301-7311. doi: 10.1158/1078-0432.CCR-17-1121. Epub 2017 Sep 12. PMID: 28899971; PMCID: PMC6636827.
(In ATP-based viability assays light output follows the ATP content of the culture.)
Take `NCC1(CC(=O)O)CCCCC1`: the “viability (% of control)” value was 90.3% (inactive).
Turning to `O=C1CC[C@@]2(O)[C@H]3Cc4ccc(O)c5c4[C@@]2(CCN3CC2CC2)[C@H]1O5`, the “viability (% of control)” value is 113% (inactive).
As to `CN(C)CCc1ccc(O)cc1`, the “viability (% of control)” value was 96.1% (inactive).
As to `C=C(C)[C@H]1Cc2c(ccc3c2O[C@@H]2COc4cc(OC)c(OC)cc4[C@@H]2C3=O)O1`, the Potency is 0.332 µM (active).
On the same count and under the same terms, then `C[C@@H]1[C@@H](CC(C[C@H]2O[C@@H]3O[C@]4(C)CC[C@@H]5[C@H](C)CC[C@@H]([C@H]2C)[C@@]35OO4)C[S+](=O)([O-])c2ccc(COC(=O)N(C)C)cc2)O[C@@H]2O[C@]3(C)CC[C@H]4[C@H](C)CC[C@@H]1[C@@]24OO3` (some centres not stated), with 0.148 µM (active).
Take `CC(O)(CS(=O)(=O)c1ccc(F)cc1)C(=O)Nc1ccc(C#N)c(C(F)(F)F)c1` (configuration not stated): the “viability (% of control)” value is 69.7% (inactive).
Take `CN(C)[C@@H]1C(=O)C(C(N)=O)=C(O)[C@@]2(O)C(=O)C3=C(O)c4c(O)cccc4[C@@](C)(O)[C@H]3C[C@@H]12`: the “viability (% of control)” value is 109% (inactive).
On the same count and under the same terms, for `CNC(=O)c1ccc(N2C(=S)N(c3ccc(C#N)c(C(F)(F)F)c3)C(=O)C23CCC3)cc1F` the value was 70.4% (inactive).
Take `N[C@@H](Cc1ccc(N(CCCl)CCCl)cc1)C(=O)O`: the Potency was 23.5 µM (active).
`Cc1cccc(C)c1NC(=O)CN1CCCC1=O`: the “viability (% of control)” value is 105% (inactive).
`CC(C)CC(N(C)C)C1(c2ccc(Cl)cc2)CCC1` (configuration not stated): the Potency was 18.7 µM (active).
For the compound `COC[C@@H](NC(C)=O)C(=O)NCc1ccccc1`, the “viability (% of control)” value was 101% (inactive).
As to `Cc1sc2c(c1C)C(c1ccc(Cl)cc1)=N[C@@H](CC(=O)OC(C)(C)C)c1nnc(C)n1-2`, the Potency was 0.059 µM (active).
For the compound `CN(C)CCN(C)CCc1ccc(Cl)c(Cl)c1`, the “viability (% of control)” value is 87.6% (inactive).
Regarding `CNCC(O)c1ccc(O)cc1` (configuration not stated), the “viability (% of control)” value was 106% (inactive).
Consider `COc1ccc(C(=O)c2c(C)n(CCN3CCOCC3)c3ccccc23)cc1`, for which the “viability (% of control)” value was 89.8% (inactive).
In the case of `C[C@@H]1O[C@@H](O[C@H]2C[C@@H](O)[C@]3(CO)[C@H]4[C@H](O)C[C@]5(C)[C@@H](C6=CC(=O)OC6)CC[C@]5(O)[C@@H]4CC[C@]3(O)C2)[C@H](O)[C@H](O)[C@H]1O`, the Potency was 0.0935 µM (active).
Same read-out and setting: then `Fc1ccc(C(OCCN2CCN(CCCc3ccccc3)CC2)c2ccc(F)cc2)cc1`, with 11.8 µM (active).
For `COc1ccc(C(CN(C)C)C2(O)CCCCC2)cc1` (configuration not stated), the “viability (% of control)” value is 80.5% (inactive).
Consider `CN1CCN(C(=O)O[C@H]2c3nccnc3C(=O)N2c2ccc(Cl)cn2)CC1`, for which the “viability (% of control)” value was 104% (inactive).
In the case of `COC[C@H]1OC(=O)c2coc3c2[C@@]1(C)C1=C(C3=O)C2CCC(=O)[C@@]2(C)C[C@H]1OC(C)=O` (some centres not stated), the Potency is 13.2 µM (active).
In the case of `Cn1c(CCCC(=O)O)nc2cc(N(CCCl)CCCl)ccc21`, the “viability (% of control)” value was 106% (inactive).
